Experiment [1] deals with Retinoic acid receptor RXR-alpha (Homo sapiens) (UniProt P19793). Nature of the experiment: qHTS assay to identify small molecule agonists of the RXR signaling pathway (AID 1159527; calls by dose curve; further: nearly all actives have a fitted effect of over 35% in size; further: potency means the concentration at half of the fitted maximal effect). In outline:
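16 hr incubation of compound-treated RXR-alpha-UAS-bla HEK 293T cells (2% charcoal-stripped FBS, 37 C) preceded a 2 hr room-temperature LiveBLAzer FRET substrate step and blue/green fluorescence measurement.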
A general note: qHTS replaces the single test concentration by a dilution series.

Experiment [2] in a line: qHTS assay to identify small molecule agonists of the RXR signaling pathway - cell viability counter screen (AID 1159529).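 Further: HEK 293T cells carrying an RXR-alpha UAS beta-lactamase reporter; series mostly up to about 77 µM; nearly all actives have a fitted effect of over 50% in size.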 The procedure, abridged: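 In this parallel viability measure, GeneBLAzer RXR-alpha HEK 293T cells (2% charcoal-stripped FBS) were given a 5 hr preincubation, treated with compounds 16 hr at 37 C, and read by CellTiter-Glo luminescence.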
The nature of experiment [3]: qHTS assay to identify small molecule antagonists of the retinoid acid receptor (RAR) signaling pathway - cell viability counter screen (AID 1159551). Further: nearly all actives have a fitted effect of over 35% in size. The procedure, abridged: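 Cytotoxicity counter screen: ATP content quantified by CellTiter-Glo luminescence in C3RL4 cells treated 6 hr at 37 C with compound and retinol (1 uM final). Cells plated at 1,000/well and cultured overnight before dosing.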

Experiment [4] in a line: qHTS assay to identify small molecule antagonists of the retinoic acid receptor (RAR) signaling pathway (AID 1159552; further: nearly all actives have a fitted effect of over 50% in size). In outline: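 C3RL4 RARE-luc cells, overnight plating; retinol 1 uM final added right after compound; 6 hr 37 C; luciferase read at 30 min RT.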
The nature of experiment [5]: qHTS assay to identify small molecule agonists of the retinoic acid receptor (RAR) signaling pathway (AID 1159553). The procedure, abridged: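 Luminescence was measured 30 min after luciferase reagent addition at room temperature. Before that, C3RL4 reporter cells (1,000 per well, plated overnight) were treated with compound for 6 hr at 37 C and 5% CO2.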
Experiment [6] is described as follows: qHTS assay to identify small molecule antagonists of the estrogen related receptor (ERR) signaling pathway from Tox21 library - cell viability counter screen (AID 1224834). Further: nearly all actives have a fitted effect of over 30% in size. The procedure, abridged: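 CellTiter-Fluor fluorescence, read after 30 min at 37 C, measures viability of ERR cells. Cells plated at 2,000/well and incubated 6 h before pin-tool compound addition, then exposed 17.5 hours at 37 C.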

Experiment [7] is described as follows: qHTS assay to identify small molecule agonists of the constitutive androstane receptor (CAR) signaling pathway - cell viability counter screen (AID 1224836). Further: series mostly up to about 92 µM; nearly all actives have a fitted effect of over 45% in size. In outline:
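Using CellTiter-Fluor, viability of HepG2 cells harbouring hCAR and CYP2B6-2.2kb was measured following 23 h incubation with a 15-concentration compound series plus PK11195 (0.75 uM final).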

The nature of experiment [8]: qHTS assay to identify small molecule antagonists of the constitutive androstane receptor (CAR) signaling pathway - cell viability counter screen (AID 1224837). Further: series mostly up to about 92 µM; nearly all actives have a fitted effect of over 45% in size. The procedure, abridged: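 Cytotoxicity counter-screen: CellTiter-Fluor fluorescence after 23 h compound exposure (15-point qHTS) in double-stable HepG2-CYP2B6-hCAR cells, with 50 nM CITCO added.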
The nature of experiment [9]: qHTS assay to identify small molecule antagonists of the estrogen related receptor signaling pathway with the pleiotropic PPARgamma coactivator (PGC) from Tox21 10K library - cell viability counter screen (AID 1224840; active means well fitted cell-killing curve with a large enough effect in the repeat runs, not every such curve was filed as active; further: nearly all actives have a fitted effect of over 40% in size). The procedure, abridged: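 Counter-screen for cytotoxicity: after 17.5 h compound exposure at 37 C, CellTiter-Fluor reagent added to PGC/ERR cells for 30 min and fluorescence read. Cells were seeded at 2,000 per well 6 h before dosing.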

Experiment [10] deals with Nuclear receptor subfamily 1 group I member 3 (Homo sapiens) (UniProt Q14994). Put plainly: qHTS assay to identify small molecule antagonists of the constitutive androstane receptor (CAR) signaling pathway (AID 1224838).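 Further: HepG2 cells stably expressing hCAR with CYP2B6 luciferase reporter stimulated by CITCO; nearly all actives have a fitted effect of over 40% in size.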 The procedure, abridged:
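Antagonism measured as luciferase signal (ONE-Glo, 30 min, room temperature) in CAR-stimulated cells: HepG2-CYP2B6-hCAR double-stable line exposed 24 hr at 37 C to compound in a 15-point series plus 50 nM CITCO.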

The target is the same in experiment [11]. Nature of the experiment: qHTS assay to identify small molecule agonists of the constitutive androstane receptor (CAR) signaling pathway (AID 1224839). Further: nearly all actives have a fitted effect of over 15% in size. Further: potency means the concentration at half of the fitted maximal effect.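 On activation: HepG2 cells stably carrying human CAR and a CYP2B6 luciferase reporter; series mostly up to about 92 µM.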 In outline: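 Double-stable HepG2 cells (hCAR, CYP2B6-2.2kb) seeded 4 h before compound addition. Exposure 24 h with 0.75 uM PK11195 final. Luciferase detected by ONE-Glo.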
Experiment [12] is described as follows: qHTS assay to identify small molecule antagonists of the estrogen related receptor signaling pathway with the pleiotropic PPARgamma coactivator (PGC) from Tox21 10K library (AID 1224841; call rule not given here; further: series mostly up to about 92 µM; actives are mostly falling curves and most rising ones were filed inactive; nearly all actives have a fitted effect of over 50% in size). In outline: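 Luminescence (One-Glo, 30 min at room temperature) after 18 h compound treatment at 37 C of PGC/ERR reporter cells plated at 2,000 cells/well and settled 6 h beforehand.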

Experiment [13] can be described thus: qHTS assay to identify small molecule agonists of the estrogen related receptor signaling pathway with the pleiotropic PPARgamma coactivator (PGC) from Tox21 10K library (AID 1224842). Further: nearly all actives have a fitted effect of over 15% in size. The procedure, abridged:
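PGC/ERR reporter cell line, 2,000 cells per well, incubated 6 h at 37 C before 23 nL compound in DMSO was added. After 18 h at 37 C, One-Glo luminescence read following 30 min at room temperature.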

Experiment [14] in a line: qHTS assay to identify small molecule antagonists of the estrogen related receptor (ERR) signaling pathway - cell viability counter screen (AID 1224818). Further: series mostly up to about 46 µM. In outline: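 Cytotoxicity counter screen: fluorescence from CellTiter-Fluor, added after 17.5 h compound exposure at 37 C and read 30 min later. ERR cell line seeded at 2,000 cells/well, preincubated 6 h before dosing.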

The nature of experiment [15]: qHTS assay to identify small molecule antagonists of the estrogen related receptor signaling pathway with the pleiotropic PPARgamma coactivator (PGC) cell viability counter screen (AID 1224822; further: series mostly up to about 46 µM). The procedure, abridged:
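Viability counter-screen read by fluorescence intensity after 30 min with CellTiter-Fluor at 37 C; PGC/ERR reporter cells were exposed to compounds for 17.5 h at 37 C following a 6 h preincubation.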

Experiment [16] addresses Luciferin 4-monooxygenase (Photinus pyralis) (UniProt P08659). Nature of the experiment: qHTS assay to identify small molecule inhibitors of firefly luciferase (AID 1224835). Further: series mostly up to about 120 µM; nearly all actives have a fitted effect of over 25% in size. In outline: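 Biochemical qHTS: compounds run as interplate titrations against purified firefly enzyme, with D-luciferin and ATP each at its KM concentration. Light output recorded by CCD imaging.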

Experiment [17] can be described thus: qHTS assay to identify small molecule antagonists of the estrogen related receptor (ERR) signaling pathway (AID 1224819;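 further: luminescence from an ERR-driven luciferase reporter measured with One-Glo reagent; series mostly up to about 46 µM; nearly all actives have a fitted effect of over 50% in size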). The procedure, abridged:
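LOPAC library screened for antagonism as reduced One-Glo luminescence in ERR reporter cells (2,000/well). Compounds were added after 6 h pre-incubation and left 18 h at 37C; reading followed a 30 min room-temperature reagent step.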

Experiment [18] can be described thus: qHTS assay to identify small molecule agonists of the estrogen related receptor (ERR) signaling pathway (AID 1224820). The procedure, abridged:
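Luminescence readout (One-Glo, 30 min RT) from NTP-supplied ERR cell line exposed to compounds for 18 h at 37 C. Cells seeded 2,000 per well and pre-incubated 6 h before pin-tool compound transfer.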

The test system of experiment [19] is estrogen-related receptor alpha (ERRalpha) with PGC-1alpha coactivator, human. Nature of the experiment: qHTS assay to identify small molecule antagonists of the estrogen related receptor signaling pathway with the pleiotropic PPARgamma coactivator (PGC) (AID 1224821; calls by dose curve). The procedure, abridged: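 PGC/ERR reporter cells; 6 h pre-incubation 37 C/5% CO2; pin-tool compound in DMSO, 18 h 37 C; One-Glo added, 30 min RT; luminescence read. qHTS antagonist mode.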

A short description of experiment [20]: qHTS assay to identify small molecule agonists of the estrogen related receptor signaling pathway with the pleiotropic PPARgamma coactivator (PGC) (AID 1224823). In outline: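 Luminescence readout (One-Glo, 30 min RT) from PGC/ERR cell line treated 18 h at 37 C with pin-tool-delivered DMSO compound solutions; cells plated 6 h before dosing. Quantitative HTS format.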

“And” between values parts separate entries of the source, which are not always exact repeats. Identical values can stand only once. Records with an inconclusive call do not appear. The source holds several records for some structures; these can differ, active in one and inactive in another. The source made the active and inactive calls. Unless noted, the call rests on the fitted dose curve; in most records, active means well fitted curve in the direction sought with a large enough effect in the repeat runs; inconclusive means weak or mixed curves; inactive means no such curve, though single readings can be large; an effect the other way counts as inactive or inconclusive.
On the % scale 0 is the no-effect control and ±100 the full control effect.

Chain of Nuclear receptor subfamily 1 group I member 3 (Homo sapiens) (Q14994 whole entry, looked up): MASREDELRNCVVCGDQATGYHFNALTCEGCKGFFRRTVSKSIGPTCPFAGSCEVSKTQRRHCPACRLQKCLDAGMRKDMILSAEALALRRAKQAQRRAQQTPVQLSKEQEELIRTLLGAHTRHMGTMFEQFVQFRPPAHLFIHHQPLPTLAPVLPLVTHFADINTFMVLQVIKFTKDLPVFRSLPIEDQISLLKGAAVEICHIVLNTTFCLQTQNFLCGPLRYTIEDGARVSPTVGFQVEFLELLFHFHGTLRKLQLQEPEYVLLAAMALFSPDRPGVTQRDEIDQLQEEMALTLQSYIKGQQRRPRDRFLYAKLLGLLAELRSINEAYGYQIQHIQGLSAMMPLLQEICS
Chain of Retinoic acid receptor RXR-alpha (Homo sapiens) (P19793 whole entry, looked up): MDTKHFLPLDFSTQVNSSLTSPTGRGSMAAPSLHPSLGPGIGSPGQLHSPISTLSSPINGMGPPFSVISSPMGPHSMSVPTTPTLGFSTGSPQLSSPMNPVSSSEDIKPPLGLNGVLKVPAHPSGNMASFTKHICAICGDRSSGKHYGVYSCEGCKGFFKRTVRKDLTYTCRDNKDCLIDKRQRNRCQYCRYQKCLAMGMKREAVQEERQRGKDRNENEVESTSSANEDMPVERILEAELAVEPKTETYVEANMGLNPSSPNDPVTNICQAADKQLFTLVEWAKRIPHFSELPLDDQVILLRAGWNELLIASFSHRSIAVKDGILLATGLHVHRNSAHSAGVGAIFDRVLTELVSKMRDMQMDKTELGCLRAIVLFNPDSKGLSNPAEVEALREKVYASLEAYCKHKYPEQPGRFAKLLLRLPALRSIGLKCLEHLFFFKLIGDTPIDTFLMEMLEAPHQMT
Chain of Luciferin 4-monooxygenase (Photinus pyralis) (P08659 whole entry, looked up): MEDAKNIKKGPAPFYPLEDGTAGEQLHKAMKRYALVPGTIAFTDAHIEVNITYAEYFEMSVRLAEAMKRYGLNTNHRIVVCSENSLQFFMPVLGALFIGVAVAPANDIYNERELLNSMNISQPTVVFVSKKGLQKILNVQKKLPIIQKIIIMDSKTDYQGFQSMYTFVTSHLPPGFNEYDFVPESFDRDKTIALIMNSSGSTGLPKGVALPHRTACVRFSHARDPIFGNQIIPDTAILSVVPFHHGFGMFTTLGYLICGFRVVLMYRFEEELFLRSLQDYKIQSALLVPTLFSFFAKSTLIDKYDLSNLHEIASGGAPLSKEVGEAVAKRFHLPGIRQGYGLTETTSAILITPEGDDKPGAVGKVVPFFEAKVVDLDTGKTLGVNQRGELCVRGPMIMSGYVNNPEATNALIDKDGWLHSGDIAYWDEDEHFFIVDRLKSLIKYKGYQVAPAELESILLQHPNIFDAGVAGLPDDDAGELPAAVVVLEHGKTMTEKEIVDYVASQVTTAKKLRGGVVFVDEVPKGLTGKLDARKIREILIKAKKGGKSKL

As to `CCOC(=O)CC(C)=O`, the Potency entry in experiment [1], in experiment [2], in experiment [4], in experiment [5], in experiment [6] and in experiment [7] was “inactive” throughout. Also, the Potency entry in [8] and in experiment [9] was “inactive” throughout. Also, in experiment [3], the outcome was inactive.
With `Cc1c(NC(C)C)c(=O)n(-c2ccccc2)n1C`, the Potency entry in experiment [1], in experiment [2], in [4], in experiment [5], in experiment [6] and in experiment [7] was “inactive” each time. Moreover, the Potency entry in experiment [8], in experiment [10], in experiment [11], in experiment [9] and in experiment [12] was “inactive” throughout. Also, the call in [3] and in experiment [13] was inactive.
For the compound `NS(=O)(=O)c1cc2c(cc1Cl)NC(C1CC3C=CC1C3)NS2(=O)=O` (stereo not given), the Potency entry in [2], in experiment [4], in [5], in experiment [6], in [16] and in [7] was “inactive” in each case. Besides, the Potency entry in experiment [8], in experiment [10], in experiment [11] and in experiment [9] was “inactive” in each case. The call in experiment [3], in experiment [14] and in [15] was inactive.
`O=C[C@H](O)[C@@H](O)[C@H](O)[C@H](O)CO`: the Potency entry in experiment [1], in [2], in experiment [6], in experiment [16], in experiment [7] and in experiment [8] was “inactive” each time. The Potency entry in [10], in experiment [11], in [9] and in experiment [12] was “inactive” each time. Besides, the result in experiment [3] and in experiment [13] was inactive.
Take `COC(=O)c1c(Cl)c(Cl)c(C(=O)OC)c(Cl)c1Cl`: the Potency result in [1] is “inactive and 5.49 µM (active)”; in [11], 54.5 µM (active) and 8.63 µM (active). Also, the Potency entry in experiment [2], in [6], in experiment [16], in experiment [7], in experiment [8] and in [10] was “inactive” in each case. Also, the Potency entry in [9] and in [12] was “inactive” each time. Further, the compound was classed as inactive in experiment [3], in experiment [14], in experiment [17], in experiment [18], in experiment [19] and in experiment [15]. The call in experiment [20] and in [13] was inactive.
For the compound `CCCCCCCCCCCCCC=O`, the activation in experiment [1] is 0.369% [at 6.98 µM] (inactive); in experiment [5] it was 1.59% [at 8.36 µM] (inactive); in [11] it was -0.0217% [at 8.39 µM] (inactive). Besides, the activity change, negative = cytotoxicity in [2] was 1.55% [at 6.97 µM] (inactive); in experiment [3] it was 4.56% [at 8.39 µM] (inactive); in experiment [8] it was 6.66% [at 8.39 µM] (inactive). Further, the results for the activity, negative = inhibition in experiment [4], in [10] and in experiment [12] were -4.55% [at 8.39 µM] (inactive), -13.4% [at 8.39 µM] (inactive) and 11.8% [at 8.39 µM] (inactive), respectively. The figures for the viability change, negative = cytotoxic in experiment [6], in experiment [7] and in experiment [9] were 1.13% [at 8.39 µM] (inactive), -0.0726% [at 8.39 µM] (inactive) and 5.18% [at 8.39 µM] (inactive), respectively.
As to `CC(=O)CC(C)(C)C1CCCCC1`, the Potency result in experiment [1], in [2], in experiment [4], in experiment [5], in [6] and in experiment [7] was “inactive” throughout. Besides, the Potency result in experiment [8], in experiment [10], in experiment [11], in experiment [9] and in experiment [12] was “inactive” throughout. Besides, the result in experiment [3] was inactive.
Turning to `Brc1c(NC2=NCCN2)ccc2nccnc12`, the Potency entry in [2], in [4], in experiment [5], in [6], in [7] and in experiment [8] was “inactive” each time. Further, the Potency entry in experiment [10], in experiment [11], in [9] and in experiment [12] was “inactive” each time. Also, the compound was classed as inactive in experiment [3], in [14], in experiment [17], in [18], in experiment [19] and in [15]. Also, the outcome in experiment [20] and in experiment [13] was inactive.
`N=C(N)c1ccc2cc(OC(=O)c3ccc(N=C(N)N)cc3)ccc2c1`: the Potency entry in experiment [1], in experiment [2], in [4], in experiment [5], in [6] and in experiment [7] was “inactive” throughout. Besides, the Potency result in experiment [8], in [10], in experiment [11], in experiment [9] and in [12] was “inactive” each time. The call in [3] and in experiment [13] was inactive.

(Values after PubChem BioAssay (Tox21).)
